Cruzain noTriton – cruzain (T. cruzi) inhibition without detergent | AID 1476 | Potency, µM, without a hit: max response, negative = inhibition, actives largely listed as inhibitors | purified cruzain, Z-FR-AMC fluorescence, no detergent | P25779 | hit rate 2.3% among 200,000;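 further: plate controls were enzyme without inhibitor for no effect and buffer without enzyme for full effect; nearly all actives have a fitted effect of over 40% in size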
Target sequence (P25779 123-467 limits assumed): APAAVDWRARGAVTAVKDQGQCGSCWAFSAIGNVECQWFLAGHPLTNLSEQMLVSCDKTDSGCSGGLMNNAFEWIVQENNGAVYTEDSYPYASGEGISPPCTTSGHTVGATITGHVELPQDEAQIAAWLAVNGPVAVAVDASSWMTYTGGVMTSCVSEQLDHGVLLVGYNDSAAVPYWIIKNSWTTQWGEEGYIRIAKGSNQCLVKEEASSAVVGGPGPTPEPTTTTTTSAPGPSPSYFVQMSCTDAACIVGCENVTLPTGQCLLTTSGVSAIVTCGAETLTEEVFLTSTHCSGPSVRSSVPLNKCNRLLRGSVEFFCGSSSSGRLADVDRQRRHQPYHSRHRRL
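Detergent-free condition (0.00005% Triton X-100) in acetate buffer pH 5.5 with DTT. 1.5 nM enzyme and compound were pre-mixed 15 min, then 2 uM Z-FR-AMC substrate added; reaction progress from fluorescence change between first and third reads (60 s).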
Cruzain Triton – blocks cruzain activity in presence of Triton detergent; P25779; purified cruzain, Z-FR-AMC fluorescence, 0.01% Triton; Potency, µM, for inactives: max response, negative = inhibition, actives largely listed as inhibitors; hit rate 0.43% among 200,000;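 further: plate controls were neutral wells for no effect and buffer without enzyme for full effect; nearly all actives have a fitted effect of over 40% in size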
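In this qHTS format, compounds are incubated with 1.5 nM cruzain for 15 min at room temperature before 2 uM Z-FR-AMC is added. Release of AMC is followed at 360/450 nm, and progress is taken as the 60 s fluorescence difference.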
The depositor's hits bear a star; u = inconclusive. Compounds with a hit are over-represented: about 2.6% of the library has one in this group of screens. The call rests on the fitted dose curve; in most records, active means well fitted curve in the direction sought with a large enough effect; inconclusive means small, poorly fitted or top-dose-only effect, or another doubt; inactive means no such curve, though single readings can be large; an effect the other way counts as inactive or inconclusive. Potency means the concentration at half of the fitted maximal effect.

SMILES | Cruzain noTriton | Cruzain Triton
Cc1cc(C)n(-c2nc(C)c(C)c(=O)n2CC(=O)Nc2cccc([N+](=O)[O-])c2)n1 | 3% | -3%
COc1ccc(-c2coc3cc4oc(=O)cc(-c5ccccc5)c4cc23)cc1F | 10µM* | 1%
CCOC(=O)Cc1csc(N/N=C\c2cccc(Br)c2)n1 | 32µM* | -23%
Cc1cccc(N2CCN(C(=O)CS(=O)(=O)c3cccc4nsnc34)CC2)c1C | 7% | -5%
CC(=O)Nc1ccc(/C=N/NC(N)=S)cc1 | 11µM* | -17%
COc1cccc(CSc2nc3cc(OC)c(OC)cc3c3nc(CCn4nc(C)cc4C)nn23)c1 | -4% | -1%
Cc1cccc(NC(=O)CCCn2nc(C)c3c(C)n(-c4ccccc4)nc3c2=O)c1C | -12% | -7%
COc1ccc(NC(=O)COC(=O)CNC(=O)c2cc(OC)c(OC)c(OC)c2)cc1 | -10% | -6%
COc1ccc(Cl)cc1NC(=O)C(=O)NCc1ccc(Cl)cc1 | -5% | -2%
O=C(COC(=O)/C=C/c1ccc(Cl)cc1Cl)Nc1cc(C(F)(F)F)ccc1N1CCOCC1 | 13µM* | -3%
COc1ccc(C2C(C#N)=C(N)N(c3cccnc3)C3=C2C(=O)CCC3)cc1Cn1cc([N+](=O)[O-])cn1 (configuration not stated) | -12% | -3%
Cc1cccc(N(CC(=O)Nc2ccccc2C(F)(F)F)S(=O)(=O)c2ccccc2)c1C | -2% | -5%
O=S(=O)(Nc1ccc2nc(-c3ccc(F)cc3)oc2c1)c1ccccc1 | -14% | -11%
O=C(NC(=S)Nc1cc(Cl)ccc1N1CCOCC1)c1ccc(-c2cccc(Cl)c2)o1 | 7.9µM* | 5%
O=S(=O)(NCCc1csc2nc(-c3ccc(Cl)cc3)nn12)c1ccc2c(c1)OCCO2 | -7% | -6%
COc1ccccc1CNC(=O)c1ccc2c(c1)N(Cc1cccc(C)c1)C(=O)c1ccccc1S2(=O)=O | u | 2%
N#Cc1ccc(CS(=O)(=O)c2ccccc2)cc1 | 0% | 1%
COc1ccc(-c2cc(C#N)nc(Oc3ccc(Cl)cc3)n2)cc1 | 25µM* | 28µM*
COc1ccc(/C=C/C(=O)OCC(=O)Nc2cc(C(F)(F)F)ccc2Cl)cc1 | 25µM* | -9%
COCCn1c(=N)c(C(=O)NCc2ccco2)cc2c(=O)n3ccccc3nc21 | u | -5%
O=C(c1ccccc1)N1CCCC(c2nc3c(nnn3Cc3ccc(F)cc3F)c(=O)[nH]2)C1 (configuration not stated) | -9% | -6%
Cc1nn(-c2ccccc2)c2c1cc1c(=O)[nH]c(=O)nc-1n2-c1cccc(Cl)c1 | 6% | -3%
Nc1ccc(N2CCN(c3cccc(Cl)c3)CC2)cc1 | 16µM* | -6%
Cc1ccccc1OCc1nc(-c2ccc(NC(=O)c3ccc4c(c3)OCO4)cc2)no1 | 13µM* | 3%
COc1ccc(-c2noc(-c3ccc(NC4CCCCC4)c([N+](=O)[O-])c3)n2)cc1OC | 21% | -4%
SMILES | Cruzain noTriton | Cruzain Triton
CCOc1ccccc1C(=O)NCC(=O)OCC(=O)c1ccc2c(c1)OCCO2 | u | 25µM*
CCn1c(=O)c2c(O)cc(=O)oc2c2ccccc21 | -6% | -4%
Cc1cc(C)cc([N+](=O)[O-])c1 | -3% | -1%
Cn1c2ccc(F)cc2c2nnc(SCCN3CCCCC3)nc21 | 13µM* | 14µM*
CCn1c(=N)c(C(=O)OC)cc2c(=O)n3ccccc3nc21 | -79% | 0.2µM*
O=C(Nc1ccccc1N1CCCCC1)c1ccc(-c2cccc(Cl)c2)o1 | -3% | -2%
CCCC(=O)Nc1nc(C)c(-c2csc(Nc3ccccc3C)n2)s1 | -27% | 2%
Nc1ccc(Cl)cc1Cl | -10% | 2%
Nc1nonc1-c1nc2ccccc2n1CC(=O)Nc1cccc(Cl)c1Cl | 2% | -1%
Cc1ccc(NC(=O)N2N=C(c3ccc(F)cc3)CC2c2ccc(F)cc2)cc1 (configuration not stated) | 1.3µM* | 1%
Cc1ccc(C(=O)c2cn(Cc3ccccc3C)c3nc(C)ccc3c2=O)cc1 | -20% | -11%
CC(=O)c1cc(-c2ccc(F)cc2)n(CC(=O)NC2CCC(C)CC2)c1C (configuration not stated) | -11% | -1%
CCN(CC)c1nc(C#N)cc(-c2ccc(OC)cc2)n1 | -14% | -14%
COc1ccc(C2=NN(C(=O)CSc3nc4ccccc4s3)C(c3ccc(OC)cc3)C2)cc1 (configuration not stated) | u | -3%
COc1ccc(-n2c(SCCC(C)C)nc3sc4c(c3c2=O)CC(C(C)C)OC4)cc1 (configuration not stated) | -3% | -1%
Cc1ccc(NC(=O)Cn2c(=O)n(Cc3nc(-c4ccccc4)no3)c(=O)c3ccccc32)cc1C | -21% | -3%
CCN(CC)CCn1c2ccc(F)cc2c2nc(C)sc21 | -7% | 0%
COc1ccccc1NC(=O)CN1C(=O)C2(SCC(=O)N2c2ccc(C)c(C)c2)c2ccccc21 (configuration not stated) | -21% | -2%
Cc1ccccc1-n1c(SCC(=O)N/N=C/c2c(C)nn(-c3ccccc3)c2C)nc2ccccc2c1=O | u | -3%
COc1ccc(-c2noc(N(c3ccc(F)c(Cl)c3)c3nc(-c4ccc(OC)c(OC)c4)no3)n2)cc1OC | -7% | -6%
COc1ccc(/C=C/C(=O)Oc2cccc(/C=N/NC(=O)COc3c(C)cccc3C)c2)cc1 | 16µM* | 7%
Cc1cccc(NC(=S)NC(NC(=O)c2ccco2)C(Cl)(Cl)Cl)c1 (configuration not stated) | 2% | 3.2µM*
CN(Cc1ccccc1)C(=O)c1ccc2c(c1)N(Cc1ccccc1F)C(=O)c1ccccc1S2(=O)=O | -5% | 2%
Cc1csc(NC(=O)CSc2nnc(NC(=O)COc3ccccc3)s2)n1 | 7.9µM* | 2%
COc1ccc(C(C)=O)cc1CSc1nc2ccccc2c(=O)n1-c1ccccc1 | -20% | -10%
SMILES | Cruzain noTriton | Cruzain Triton
Cc1ccn2c(Nc3ccc4c(c3)OCCO4)c(-c3ccccc3O)nc2c1 | -4% | -13%
O=C(CSc1nc(-c2ccccc2)nc2ccccc12)Nc1nccs1 | u | -2%
CCCCc1ccc(N=N/C(C(=O)Nc2ccc(NC(C)=O)cc2OC)=C(/C)O)cc1 | 15% | 10µM*
N#Cc1nc(-c2cccc3ccccc23)oc1NCCN1CCCCC1 | -8% | 28µM*
c1cncc(-c2cc(-n3ccnc3)ncn2)c1 | 10% | 2%
COc1ccc(-c2nc(SCC(=O)Nc3c(C)cc(C)cc3C)n[nH]2)cc1 | 7% | -2%
Cc1cc(C)c2nc3s/c(=C/c4ccccc4)c(=O)n3c2c1 | -18% | 3%
COC(=O)c1ccc(CNC(=O)c2ccc(COc3ccccc3)cc2)cc1 | 10µM* | -2%
Cc1ccc(-n2ncc3c(NC4CCCCC4)ncnc32)cc1C | -17% | 1%
CCN1CCSc2ccc(C(=O)NCc3cccc(F)c3)cc21 | 7% | 1%
C=C(C)Cn1c(SCC(=O)N/N=C/c2c(O)ccc3ccccc23)nc2ccccc2c1=O | 16µM* | -5%

Source: PubChem BioAssay (National Center for Advancing Translational Sciences (NCATS))
